Binding signal data for 1 sequence are collected here from publication PMC7862700, “An all-to-all approach to the identification of sequence-specific readers for epigenetic DNA modifications on cytosine”.

Common to all, as to assay: DAPPL (digital affinity profiling via proximity ligation, sequencing); 10 mM Tris-HCl pH 7.5, 50 mM NaCl, 1 mM DTT, 4% glycerol, room temperature, 30 min; GST-TFs on glutathione beads, 16-mer random dsDNA library, 0.1% formaldehyde crosslink after washing; high values mean tight binding
For one test, the target named is T1, FLI1 (Homo sapiens, UniProt Q01543 1-452).
T1 sequence: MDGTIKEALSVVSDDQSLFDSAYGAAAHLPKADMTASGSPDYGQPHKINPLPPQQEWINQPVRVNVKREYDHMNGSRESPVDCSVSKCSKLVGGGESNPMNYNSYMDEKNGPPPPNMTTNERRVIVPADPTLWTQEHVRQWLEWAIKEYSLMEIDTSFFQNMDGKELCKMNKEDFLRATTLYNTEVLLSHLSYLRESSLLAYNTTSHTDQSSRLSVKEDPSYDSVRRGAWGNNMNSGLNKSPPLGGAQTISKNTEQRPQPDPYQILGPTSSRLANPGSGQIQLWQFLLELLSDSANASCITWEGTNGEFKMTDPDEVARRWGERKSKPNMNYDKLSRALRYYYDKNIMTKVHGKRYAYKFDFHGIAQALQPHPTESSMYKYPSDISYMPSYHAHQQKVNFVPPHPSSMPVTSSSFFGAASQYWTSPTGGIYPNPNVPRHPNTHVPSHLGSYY
Conditions: protein: recombinant; tags: N-terminal GST; dsDNA, one strand shown. In outline: (§1)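 After expression in yeast as GST fusions, human transcription factors were bound to glutathione beads, DNA-barcoded and mixed with a tag-only sample. The pools were incubated with 200 nmole of a 16-mer random double-stranded DNA library in Tris/NaCl/DTT/glycerol buffer (30 min, room temperature), washed and crosslinked with 0.1% formaldehyde. Proximity ligation with BsaI/T4 ligase ran for 1 h at 37 °C, before PCR amplification and sequencing on an Illumina NextSeq500. Binding signal is a hexamer's read frequency for a factor divided by its frequency for the tag-only sample.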

A further test concerns the target T2, ELK1 (Homo sapiens, UniProt P19419 1-428).
T2 sequence: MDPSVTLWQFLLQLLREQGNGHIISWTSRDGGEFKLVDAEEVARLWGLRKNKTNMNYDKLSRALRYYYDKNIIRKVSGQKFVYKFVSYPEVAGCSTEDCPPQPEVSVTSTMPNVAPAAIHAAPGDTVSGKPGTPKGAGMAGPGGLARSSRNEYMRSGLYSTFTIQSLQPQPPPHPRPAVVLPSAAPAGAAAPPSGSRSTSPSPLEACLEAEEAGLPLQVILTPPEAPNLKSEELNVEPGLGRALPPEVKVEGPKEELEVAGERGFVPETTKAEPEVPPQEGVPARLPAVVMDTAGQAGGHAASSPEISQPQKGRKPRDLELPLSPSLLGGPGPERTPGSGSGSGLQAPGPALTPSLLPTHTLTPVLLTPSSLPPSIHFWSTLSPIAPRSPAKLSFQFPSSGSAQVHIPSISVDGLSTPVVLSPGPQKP
Conditions: protein: recombinant; tags: N-terminal GST; dsDNA, one strand shown. In a few lines: as §1

The target in another test is T3, GABPA (Homo sapiens, UniProt Q06546 1-454).
T3 sequence: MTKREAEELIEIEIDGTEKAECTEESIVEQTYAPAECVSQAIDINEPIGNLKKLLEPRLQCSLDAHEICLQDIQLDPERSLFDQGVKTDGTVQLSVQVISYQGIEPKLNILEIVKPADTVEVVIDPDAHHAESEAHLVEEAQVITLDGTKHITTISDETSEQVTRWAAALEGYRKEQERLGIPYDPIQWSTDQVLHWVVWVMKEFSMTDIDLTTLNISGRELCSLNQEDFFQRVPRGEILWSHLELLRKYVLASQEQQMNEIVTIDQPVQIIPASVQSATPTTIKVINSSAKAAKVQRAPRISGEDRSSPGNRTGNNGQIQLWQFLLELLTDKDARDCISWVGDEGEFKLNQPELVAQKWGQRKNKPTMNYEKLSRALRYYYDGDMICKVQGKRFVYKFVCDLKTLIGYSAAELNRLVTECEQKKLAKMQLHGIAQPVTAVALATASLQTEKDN
As to conditions: protein: recombinant; tags: N-terminal GST; dsDNA, one strand shown. In outline:
as §1

A further test addresses T4, ERG (Homo sapiens, UniProt P11308 1-479).
T4 sequence: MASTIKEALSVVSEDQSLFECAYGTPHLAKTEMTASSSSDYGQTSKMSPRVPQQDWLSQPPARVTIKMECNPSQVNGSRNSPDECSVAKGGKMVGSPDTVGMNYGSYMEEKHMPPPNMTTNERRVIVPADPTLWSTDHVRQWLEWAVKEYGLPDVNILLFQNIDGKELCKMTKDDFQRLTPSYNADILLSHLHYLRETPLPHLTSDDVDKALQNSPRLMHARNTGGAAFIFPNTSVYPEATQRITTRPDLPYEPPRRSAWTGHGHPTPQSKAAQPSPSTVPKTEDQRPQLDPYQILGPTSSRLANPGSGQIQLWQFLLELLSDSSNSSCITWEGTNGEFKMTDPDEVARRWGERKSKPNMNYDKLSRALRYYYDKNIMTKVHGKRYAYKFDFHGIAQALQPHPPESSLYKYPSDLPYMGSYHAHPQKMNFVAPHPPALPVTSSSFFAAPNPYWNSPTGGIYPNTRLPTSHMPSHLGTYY
As to conditions: protein: recombinant; tags: N-terminal GST; dsDNA, one strand shown. In outline:
as §1

The target in a further test is ELF1 (Homo sapiens, UniProt P32519 1-619). As to conditions: protein: recombinant; tags: N-terminal GST; dsDNA, one strand shown. In outline: as §1
ELF1, sequence (P32519 whole entry): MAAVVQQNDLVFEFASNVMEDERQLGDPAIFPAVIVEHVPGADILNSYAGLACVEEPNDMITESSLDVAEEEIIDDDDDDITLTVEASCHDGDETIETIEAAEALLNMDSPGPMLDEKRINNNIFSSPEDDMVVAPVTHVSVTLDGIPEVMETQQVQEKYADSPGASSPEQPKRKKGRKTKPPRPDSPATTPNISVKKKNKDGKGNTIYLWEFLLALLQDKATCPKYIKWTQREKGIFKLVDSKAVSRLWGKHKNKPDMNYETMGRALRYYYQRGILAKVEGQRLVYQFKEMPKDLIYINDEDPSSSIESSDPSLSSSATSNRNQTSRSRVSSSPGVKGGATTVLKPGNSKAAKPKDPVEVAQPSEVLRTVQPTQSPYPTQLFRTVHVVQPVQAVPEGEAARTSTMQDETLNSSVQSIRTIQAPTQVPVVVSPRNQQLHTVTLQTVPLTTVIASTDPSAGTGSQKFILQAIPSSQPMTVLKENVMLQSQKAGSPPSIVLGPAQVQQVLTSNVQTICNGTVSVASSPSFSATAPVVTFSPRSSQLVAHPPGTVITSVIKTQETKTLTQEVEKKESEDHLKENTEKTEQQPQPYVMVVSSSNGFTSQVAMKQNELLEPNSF
In another test the target is T5, EHF (Homo sapiens, UniProt Q9NZC4 1-300).
T5 sequence: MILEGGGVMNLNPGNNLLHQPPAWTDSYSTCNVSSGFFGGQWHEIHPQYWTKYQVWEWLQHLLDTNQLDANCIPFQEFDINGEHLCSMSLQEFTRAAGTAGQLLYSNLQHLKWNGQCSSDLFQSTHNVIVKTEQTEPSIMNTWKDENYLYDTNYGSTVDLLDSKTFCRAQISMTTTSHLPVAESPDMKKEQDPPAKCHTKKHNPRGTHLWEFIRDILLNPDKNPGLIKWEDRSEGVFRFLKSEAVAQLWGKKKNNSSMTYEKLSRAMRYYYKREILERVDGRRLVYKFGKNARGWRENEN
Conditions: protein: recombinant; tags: N-terminal GST; dsDNA, one strand shown. In a few lines: as §1

A further test deals with SPI1 (Homo sapiens, UniProt P17947 1-270). As to conditions: protein: recombinant; tags: N-terminal GST; dsDNA, one strand shown. In outline: as §1
Another test deals with SPIB (Homo sapiens, UniProt Q01892 1-262). As to conditions: protein: recombinant; tags: N-terminal GST; dsDNA, one strand shown. In a few lines:
as §1

For the next test, the target named is T6, ELK3 (Homo sapiens, UniProt P41970 1-407).
T6 sequence: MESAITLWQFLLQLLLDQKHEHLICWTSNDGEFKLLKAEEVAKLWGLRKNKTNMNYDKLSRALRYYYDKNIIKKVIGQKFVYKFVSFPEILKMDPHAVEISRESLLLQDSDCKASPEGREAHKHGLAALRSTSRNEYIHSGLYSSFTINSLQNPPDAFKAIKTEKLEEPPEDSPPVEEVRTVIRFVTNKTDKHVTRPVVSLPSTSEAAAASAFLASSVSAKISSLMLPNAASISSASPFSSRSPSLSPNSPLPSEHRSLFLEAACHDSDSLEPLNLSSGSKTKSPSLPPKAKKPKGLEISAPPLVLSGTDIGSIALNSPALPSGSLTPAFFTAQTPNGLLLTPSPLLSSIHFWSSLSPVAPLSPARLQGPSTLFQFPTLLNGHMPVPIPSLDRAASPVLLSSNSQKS
As to conditions: protein: recombinant; tags: N-terminal GST; dsDNA, one strand shown. In a few lines:
as §1

Another test addresses T7, FEV (Homo sapiens, UniProt Q99581 1-238).
T7 sequence: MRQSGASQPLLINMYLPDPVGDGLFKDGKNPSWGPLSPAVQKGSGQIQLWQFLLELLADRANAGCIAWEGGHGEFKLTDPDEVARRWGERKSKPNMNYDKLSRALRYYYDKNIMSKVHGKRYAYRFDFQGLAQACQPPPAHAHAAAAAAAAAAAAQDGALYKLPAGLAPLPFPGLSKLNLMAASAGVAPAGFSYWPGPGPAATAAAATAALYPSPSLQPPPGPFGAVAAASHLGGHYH
Conditions: protein: recombinant; tags: N-terminal GST; dsDNA, one strand shown. In a few lines:
as §1

A further test concerns the target ETV5 (Homo sapiens, UniProt P41161 1-510). As to conditions: protein: recombinant; tags: N-terminal GST; dsDNA, one strand shown. In a few lines: as §1
For the next test, the target named is HSF1 (Homo sapiens, UniProt Q00613 1-529). As to conditions: protein: recombinant; tags: N-terminal GST; chain copies: 3; dsDNA, one strand shown. In outline: as §1
HSF1, sequence (Q00613 whole entry): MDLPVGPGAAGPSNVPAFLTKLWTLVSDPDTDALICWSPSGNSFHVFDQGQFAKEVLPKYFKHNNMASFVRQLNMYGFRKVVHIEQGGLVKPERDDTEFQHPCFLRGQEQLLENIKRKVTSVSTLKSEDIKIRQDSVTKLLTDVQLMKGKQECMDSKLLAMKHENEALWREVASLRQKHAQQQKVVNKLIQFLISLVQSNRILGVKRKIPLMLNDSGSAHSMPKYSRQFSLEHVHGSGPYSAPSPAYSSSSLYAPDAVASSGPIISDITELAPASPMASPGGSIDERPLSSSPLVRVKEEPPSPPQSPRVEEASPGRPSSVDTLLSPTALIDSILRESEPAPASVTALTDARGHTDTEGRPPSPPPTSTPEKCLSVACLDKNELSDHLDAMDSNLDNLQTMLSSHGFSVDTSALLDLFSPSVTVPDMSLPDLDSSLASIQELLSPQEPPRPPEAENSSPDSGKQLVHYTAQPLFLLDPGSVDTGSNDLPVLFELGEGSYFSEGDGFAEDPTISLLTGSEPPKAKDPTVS
Another test addresses T8, SPIC (Homo sapiens, UniProt Q8N5J4 1-248).
T8 sequence: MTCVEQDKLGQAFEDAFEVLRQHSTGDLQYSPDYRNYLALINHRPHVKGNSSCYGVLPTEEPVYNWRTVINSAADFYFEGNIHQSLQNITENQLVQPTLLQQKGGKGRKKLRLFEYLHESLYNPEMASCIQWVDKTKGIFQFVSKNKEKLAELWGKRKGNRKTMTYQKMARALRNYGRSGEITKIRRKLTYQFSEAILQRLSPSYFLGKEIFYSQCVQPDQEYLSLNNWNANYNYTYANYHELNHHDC
As to conditions: protein: recombinant; tags: N-terminal GST; dsDNA, one strand shown. In a few lines:
as §1

The target in another test is ELF4 (Homo sapiens, UniProt Q99607 1-663). As to conditions: protein: recombinant; tags: N-terminal GST; dsDNA, one strand shown. In outline:
as §1

In another test the target is T9, ELK4 (Homo sapiens, UniProt P28324-2 1-405).
T9 sequence: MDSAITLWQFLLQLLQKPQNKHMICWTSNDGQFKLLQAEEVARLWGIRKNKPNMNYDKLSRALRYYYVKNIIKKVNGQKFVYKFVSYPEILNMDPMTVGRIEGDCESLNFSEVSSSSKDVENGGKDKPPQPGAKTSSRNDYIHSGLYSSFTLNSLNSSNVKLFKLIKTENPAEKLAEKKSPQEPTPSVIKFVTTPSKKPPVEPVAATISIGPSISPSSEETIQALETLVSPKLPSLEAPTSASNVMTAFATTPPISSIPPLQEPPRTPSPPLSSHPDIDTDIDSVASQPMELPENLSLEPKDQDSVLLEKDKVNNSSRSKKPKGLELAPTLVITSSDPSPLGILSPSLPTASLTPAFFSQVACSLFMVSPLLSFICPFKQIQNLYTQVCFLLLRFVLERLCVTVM
As to conditions: protein: recombinant; tags: N-terminal GST; dsDNA, one strand shown. In a few lines: as §1

In another test the target is T10, ETV2 (Homo sapiens, UniProt O00321 1-342).
T10 sequence: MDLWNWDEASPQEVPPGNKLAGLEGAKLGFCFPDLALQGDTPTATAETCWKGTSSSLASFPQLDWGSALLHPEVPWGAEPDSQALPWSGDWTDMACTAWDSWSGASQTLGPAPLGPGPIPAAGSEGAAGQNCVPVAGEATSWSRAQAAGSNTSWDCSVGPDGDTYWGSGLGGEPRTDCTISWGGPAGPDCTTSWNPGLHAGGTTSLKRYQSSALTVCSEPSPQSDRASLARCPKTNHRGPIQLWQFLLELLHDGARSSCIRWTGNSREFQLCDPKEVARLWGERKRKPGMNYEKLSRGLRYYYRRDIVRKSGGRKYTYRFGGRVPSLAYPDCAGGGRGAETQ
Conditions: protein: recombinant; tags: N-terminal GST; dsDNA, one strand shown. In outline:
as §1

A further test deals with T11, ELF3 (Homo sapiens, UniProt P78545 1-371).
T11 sequence: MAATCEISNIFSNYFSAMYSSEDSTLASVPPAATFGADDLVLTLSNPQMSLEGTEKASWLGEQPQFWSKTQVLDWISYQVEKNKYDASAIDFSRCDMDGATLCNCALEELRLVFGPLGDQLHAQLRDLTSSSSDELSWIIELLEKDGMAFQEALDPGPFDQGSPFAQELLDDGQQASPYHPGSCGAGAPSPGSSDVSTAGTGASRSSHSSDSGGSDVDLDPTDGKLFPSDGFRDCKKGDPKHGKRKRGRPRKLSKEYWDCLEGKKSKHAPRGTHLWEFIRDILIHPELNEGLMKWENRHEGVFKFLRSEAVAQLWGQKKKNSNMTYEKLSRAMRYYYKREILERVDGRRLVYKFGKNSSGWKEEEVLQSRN
Conditions: protein: recombinant; tags: N-terminal GST; dsDNA, one strand shown. In a few lines:
as §1

The target in a further test is CRX (Homo sapiens, UniProt O43186 1-299). As to conditions: protein: recombinant; tags: N-terminal GST; dsDNA, one strand shown. In a few lines: as §1
CRX, sequence (O43186 whole entry): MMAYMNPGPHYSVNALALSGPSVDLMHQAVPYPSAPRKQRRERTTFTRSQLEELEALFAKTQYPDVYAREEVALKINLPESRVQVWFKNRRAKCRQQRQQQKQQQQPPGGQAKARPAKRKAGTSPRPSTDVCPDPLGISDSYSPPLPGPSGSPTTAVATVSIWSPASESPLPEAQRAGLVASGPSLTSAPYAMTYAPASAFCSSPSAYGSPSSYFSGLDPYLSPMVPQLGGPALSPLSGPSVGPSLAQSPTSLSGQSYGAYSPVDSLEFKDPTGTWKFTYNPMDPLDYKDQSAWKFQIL
The next test concerns the target ETV1 (Homo sapiens, UniProt P50549 1-477). As to conditions: protein: recombinant; tags: N-terminal GST; dsDNA, one strand shown. In a few lines: as §1

SPIB, sequence (Q01892 whole entry): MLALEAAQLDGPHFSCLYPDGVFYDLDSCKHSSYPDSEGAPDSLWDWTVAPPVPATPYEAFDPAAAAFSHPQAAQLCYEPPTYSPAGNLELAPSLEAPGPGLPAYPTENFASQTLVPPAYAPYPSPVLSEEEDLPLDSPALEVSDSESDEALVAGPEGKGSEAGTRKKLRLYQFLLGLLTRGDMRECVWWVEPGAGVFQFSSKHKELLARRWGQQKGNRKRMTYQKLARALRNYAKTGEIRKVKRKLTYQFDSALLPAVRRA
ELF4, sequence (Q99607 whole entry): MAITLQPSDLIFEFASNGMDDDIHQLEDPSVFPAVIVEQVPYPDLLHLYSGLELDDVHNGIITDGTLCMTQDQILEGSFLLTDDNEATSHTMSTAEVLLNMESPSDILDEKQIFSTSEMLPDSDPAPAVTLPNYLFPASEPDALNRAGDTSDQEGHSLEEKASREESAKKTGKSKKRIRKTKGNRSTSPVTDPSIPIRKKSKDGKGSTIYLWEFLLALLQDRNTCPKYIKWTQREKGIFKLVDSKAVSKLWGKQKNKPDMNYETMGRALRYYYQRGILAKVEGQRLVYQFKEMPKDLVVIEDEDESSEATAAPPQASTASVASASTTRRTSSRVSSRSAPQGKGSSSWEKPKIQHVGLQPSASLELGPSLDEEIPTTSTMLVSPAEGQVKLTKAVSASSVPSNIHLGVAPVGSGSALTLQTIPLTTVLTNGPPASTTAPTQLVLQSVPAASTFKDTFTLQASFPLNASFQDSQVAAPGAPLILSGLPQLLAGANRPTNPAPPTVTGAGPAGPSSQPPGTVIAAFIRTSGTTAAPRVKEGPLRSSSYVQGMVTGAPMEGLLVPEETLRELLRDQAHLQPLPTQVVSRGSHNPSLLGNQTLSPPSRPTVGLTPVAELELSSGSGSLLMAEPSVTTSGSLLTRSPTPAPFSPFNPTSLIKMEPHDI
ETV5, sequence (P41161 whole entry): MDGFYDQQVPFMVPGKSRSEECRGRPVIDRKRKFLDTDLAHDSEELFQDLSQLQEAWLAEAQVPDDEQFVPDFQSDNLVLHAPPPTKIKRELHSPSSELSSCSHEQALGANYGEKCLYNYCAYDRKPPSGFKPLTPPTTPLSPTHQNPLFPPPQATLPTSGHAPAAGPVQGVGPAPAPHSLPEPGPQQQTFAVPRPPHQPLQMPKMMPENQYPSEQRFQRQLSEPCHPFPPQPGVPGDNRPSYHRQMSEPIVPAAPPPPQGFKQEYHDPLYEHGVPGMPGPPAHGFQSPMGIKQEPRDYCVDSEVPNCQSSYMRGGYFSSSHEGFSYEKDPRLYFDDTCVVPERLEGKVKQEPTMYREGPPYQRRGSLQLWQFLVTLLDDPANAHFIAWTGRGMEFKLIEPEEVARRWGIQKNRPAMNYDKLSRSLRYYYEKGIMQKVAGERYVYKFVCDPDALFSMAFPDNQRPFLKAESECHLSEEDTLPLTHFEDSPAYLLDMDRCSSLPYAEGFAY
ETV1, sequence (P50549 whole entry): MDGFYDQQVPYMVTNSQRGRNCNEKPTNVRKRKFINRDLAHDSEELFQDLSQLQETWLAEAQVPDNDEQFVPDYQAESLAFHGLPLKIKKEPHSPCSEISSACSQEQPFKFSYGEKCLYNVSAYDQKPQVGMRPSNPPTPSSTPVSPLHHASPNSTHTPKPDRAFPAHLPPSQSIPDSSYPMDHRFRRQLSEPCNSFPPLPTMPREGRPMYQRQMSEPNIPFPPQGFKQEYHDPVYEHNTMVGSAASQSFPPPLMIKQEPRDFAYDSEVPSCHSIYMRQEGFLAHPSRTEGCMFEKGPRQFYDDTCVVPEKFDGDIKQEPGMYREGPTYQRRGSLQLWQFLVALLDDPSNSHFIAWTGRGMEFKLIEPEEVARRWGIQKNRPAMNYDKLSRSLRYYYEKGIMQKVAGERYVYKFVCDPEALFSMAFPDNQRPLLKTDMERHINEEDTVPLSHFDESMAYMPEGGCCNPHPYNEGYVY

For CCTCAA, the binding signal in the test with FLI1 is 1.47 fold enrichment (6-mer frequency, TF over GST control); in the test with ELK1, 1.32 fold enrichment (6-mer frequency, TF over GST control); with GABPA, 1.46 fold enrichment (6-mer frequency, TF over GST control); in the test with ERG, 1.26 fold enrichment (6-mer frequency, TF over GST control); with ELF1, 1.32 fold enrichment (6-mer frequency, TF over GST control); with EHF, 1.39 fold enrichment (6-mer frequency, TF over GST control). Further, the binding signal with SPI1 was 1.55 fold enrichment (6-mer frequency, TF over GST control); with SPIB it was 1.42 fold enrichment (6-mer frequency, TF over GST control); with ELK3, 1.44 fold enrichment (6-mer frequency, TF over GST control); with FEV, 1.42 fold enrichment (6-mer frequency, TF over GST control); in the test with ETV5, 1.42 fold enrichment (6-mer frequency, TF over GST control); with HSF1 it was 1.2 fold enrichment (6-mer frequency, TF over GST control). Further, the binding signal with SPIC was 1.46 fold enrichment (6-mer frequency, TF over GST control); with ELF4, 1.38 fold enrichment (6-mer frequency, TF over GST control); with ELK4, 1.35 fold enrichment (6-mer frequency, TF over GST control); with ETV2 it was 1.61 fold enrichment (6-mer frequency, TF over GST control); in the test with ELF3, 1.54 fold enrichment (6-mer frequency, TF over GST control); in the test with CRX it was 1.15 fold enrichment (6-mer frequency, TF over GST control). In addition, the binding signal with ETV1 was 1.42 fold enrichment (6-mer frequency, TF over GST control).
